Pf growth 48h: inhibits P. falciparum growth in the first generation, 48 h; AID 504832; P. falciparum luciferase growth in erythrocytes, 48 h; Potency, µM (highest dose often 28.7 µM), inactives show top-dose activity change, negative = inhibition, most hits filed as inhibitors; 5.9% of 310,000 active; also: potency is read from the fitted curve at half-maximal effect; % is scaled to controls: 0 for no effect and ±100 for the full control effect
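First compound was added to culture medium, then infected red cells at 0.1% parasitemia and 2% hematocrit (final). After incubation at 37 C under 5% CO2, luciferase detection reagent was dispensed and light output recorded.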
Pf growth 96h: P. falciparum growth inhibition at 96 hours; Potency, µM (top dose mostly 28.7 µM), without a hit: top-dose activity change, negative = inhibition, hits mostly inhibitors; 6.9% of 320,000 active; P. falciparum luciferase reporter growth, 96 h; also: potency is read from the fitted curve at half-maximal effect; % is scaled to controls: 0 for no effect and ±100 for the full control effect
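P. falciparum expressing integrated firefly luciferase, in erythrocytes at 2% hematocrit, 0.05% parasitemia, incubated with compounds 96 h at 37 C, 5% CO2. Growth inhibition read as loss of luminescence; two-generation exposure targets delayed-death apicoplast inhibitors.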
HCMV inh: human cytomegalovirus inhibition. HFF cells, HCMV-luciferase reporter, 72 h; stronger effect = lower value. activity change, negative = inhibition, % at 57.5 µM. 4.5% of 410,000 active; in the data active = activity change below about -60%; inconclusive = no clear call, values can overlap the other calls; inactive = above about -39%; also: % is scaled to controls: 0 for no effect and ±100 for the full control effect
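Human foreskin fibroblasts infected with luciferase-reporter HCMV at MOI 1 PFU/cell, compounds at two doses. Luciferase measured 72 h post infection; normalized to buffer-only basal and Salinomycin (10uM) controls.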
HCV inhibitor: inhibitors of hepatitis C virus infection. Huh7.5.1 HCVcc-Cre infection, luciferase reporter, 44 h. Potency, µM (titrated, usually from 41.8 µM), without a hit: at the highest dose activity change, negative = inhibition, most hits filed as inhibitors. 3.4% of 340,000 active. AID 651820; also: potency is read from the fitted curve at half-maximal effect; % is scaled to controls: 0 for no effect and ±100 for the full control effect
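Whole-lifecycle infectious HCVcc-Cre system; cells 1,000/well, compound then virus (~0.5 moi) added 4 h after plating, 44 h culture. Luciferase read 15 sec following 15 min substrate incubation, room temp.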
Cycloheximide cs: counter-screen hit for Shiga toxin inhibitors, cycloheximide; cell reporter, cycloheximide protein synthesis inhibition counterscreen; max response, %; 12% of 300,000 active; AID 2314; in the data active = max response mostly above about 13%, no sharp cut-off; inactive = mostly below about 14%; also: read at 38.3 µM for the half of the compounds with a filed dose; 0% is about no effect
Shiga inhibitor: blocks Shiga toxin action in Vero cells. Vero cells, Shiga toxin protein synthesis inhibition reporter. AID 2315. 9.2% of 290,000 active. inhibition, % at 38.7 µM; in the data active = inhibition mostly above about 28%, no sharp cut-off; inactive = mostly below about 43%; also: 0% is about no effect
Starred values were filed as active, the others as inactive; i = inactive; ? = inconclusive; · = no result shown; ! = not confirmed by another sample; [ ] = remark or other dose. Shown are actives, neighbours in structure and some others; about 21% of the full set was active somewhere. Unless noted, calls follow the shape of the dose curve; as a rule, active = well fitted inhibition curve with a large enough effect; inconclusive = small, poorly fitted or top-dose-only effect, or another doubt; inactive = no such curve, though single readings can be large or run the other way.

SMILES | Pf growth 48h | Pf growth 96h | HCMV inh | HCV inhibitor | Cycloheximide cs | Shiga inhibitor
COc1ccc([C@]23Cc4ccccc4C(O2)C2=C(CCCC2=O)O3)cc1 | ? | 1.51µM* | · | · | 0.6 | i
O=C(O)c1ccc(CNCc2cccc(OCc3ccc(F)cc3)c2)cc1 | 17.4% | 19.2% | ? | 14.5% | 1.6 | -8.2
CCC12CN3CC(C)(CN(C1)C3c1c(C)[nH]c3ccccc13)C2=O (stereo not given) | · | · | 6.8 | · | · | ·
Cc1cc(C2=NNC(=Nc3ccc(S(=O)(=O)N4CCOCC4)cc3)SC2)c(C)n1C | 1.5% | -17.7% | -22.4 | ? | -1.9 | -8.7
c1ccc(N2CCN(c3nc4ccccc4n4nnnc34)CC2)cc1 | ? | -10.8% | 81.7 | 24.8% | 37.7* | 27.8*
Cc1ccc(S(=O)(=O)N2CCN(C(=O)C3CCN(C(=O)c4ccccc4C)CC3)CC2)cc1C | ? | ? | ? | ? | -1.9 | -16.6
CCC(=O)N1c2ccccc2CC1C(=O)NCCCN1CCN(c2ccc(F)cc2)CC1 (stereo not given) | · | · | 11.0 | · | · | ·
CN1CCN(C2=Cc3cc(Cl)ccc3Sc3cc(F)ccc32)CC1 | 4.65µM* | ? | -9.1 | 7.08µM* | -6.6 | -18.6
CCCCc1cc(=O)oc2cc(OS(C)(=O)=O)ccc12 | 24.1% | 58.3% | 26.9 | ? | 20.4* | -33.4
NC(=O)COc1ccc(NC(=O)OCc2ccccc2)cc1 | 85.3% | · | 3.3 | -5.0% | 23.6* | 35.7*
Cc1cc(Br)ccc1OCC(=O)NNC(=O)C(=O)Nc1ccccc1 | 41.9% | 74.0% | -0.6 | -12.0% | 12.9 | 50.3*
CC(C)(C)OC(=O)N1CCN(C(=O)c2ncn(Cc3ccccc3)c2C(=O)N2CCN(C(=O)OC(C)(C)C)CC2)CC1 | ? | ? | -13.1 | 13.7% | · | ·
CC(NC(=O)c1c(O)nc2ccccn2c1=O)c1ccccc1 (stereo not given) | · | · | -20.8 | · | · | ·
Cc1c(C(=O)NCCc2ccccc2)oc2ccc(S(=O)(=O)N3CCOCC3)cc12 | ? | -3.0% | -18.6 | ? | 15.4* | 14.6
CCOC(=O)c1ccc(N=NN(C)C)cc1 | 110.2% | -9.6% | -12.2 | -7.1% | 30.5* | 90.8*
CCOC(=O)c1cc(C)n(CC2CCC(C(=O)Nc3ccc(C)cc3)CC2)c1C (stereo not given) | · | · | -1.5 | · | · | ·
Cc1ccc(CNC(=O)c2cc(Sc3ccc(F)cc3F)nc3ccccc23)cc1 | · | · | -66.2* | · | · | ·
COc1ccc(C2=CC(c3cc(OC)c(OC)c(OC)c3)NC(=S)N2)cc1 (stereo not given) | ? | · | 22.2 | -23.0% | -4.9 | -16.6
CC1=C(C(=O)O)CC(S(=O)(=O)O)C1(C)C (stereo not given) | · | · | -16.2 | 9.7% | · | ·
Cc1nn(-c2ccccc2)c2c1C(c1ccc([N+](=O)[O-])cc1)N1C(=N2)C(=O)Nc2ccccc21 (stereo not given) | ? | 5.86µM* | 29.6 | ? | -6.3 | -13.0
Cc1ccc(-c2nc3ccccn3c2Nc2ccc3c(c2)OCO3)o1 | · | · | -101.0* | · | · | ·
O=C(/C=C/c1ccc[nH]1)c1ccccc1 | 101.9% | 90.5% | -10.1 | 1.4% | 36.6* | 68.1*
CCOc1ccc(C(=O)Nc2cccc(-c3nc4cccnc4o3)c2)cc1Cl | ? | · | · | 11.2µM* | -4.3 | -5.9
CCOCCCNC(=O)CN1CCN(Cc2ccc(Cl)cc2)C1=O | 0.3% | 18.8% | -9.7 | 3.3% | -2.0 | -3.6
CN1CCN(c2nc(-c3ccccc3)ncc2S(=O)(=O)c2ccccc2)CC1 | ? | ? | 4.7 | 10.9% | -4.1 | 6.6
SMILES | Pf growth 48h | Pf growth 96h | HCMV inh | HCV inhibitor | Cycloheximide cs | Shiga inhibitor
Cc1ccc(C(C)C)c(OCC(=O)NNC(=O)Nc2ccccc2)c1 | · | · | -67.4* | -21.5% | · | ·
O=C(Nc1ncccn1)c1cc(-c2cccc(Br)c2)nc2ccccc12 | ? | 1.65µM* | ? | ? | -1.4 | 13.9
O=C(NCCC1=CCCCC1)c1ccc(Br)o1 | -6.5% | -24.3% | 31.0 | 0.0% | 28.4* | 84.5*
Cc1ncsc1CCOC(=O)c1cccnc1 | 9.6% | 14.4% | 35.2 | 23.1% | -3.7 | -3.7
COc1nc(Nc2ccc([N+](=O)[O-])cc2)nc(NC2CCCCC2)n1 | -19.0% | 1.2% | -6.4 | ? | 42.9* | 77.9*
COC(=O)c1cc(NC(=O)c2ccc(OC)cc2)c(=O)oc1C | -37.3% | 46.5% | -37.7 | 12.1% | 17.4 | 25.2
COc1ccc(CCN2CC(C(=O)N(C)C3CCOCC3)CCC2=O)cc1 (stereo not given) | ? | -23.4% | 39.4 | 7.0% | 18.0 | 16.6
COc1ccccc1NC(=O)c1nnn(-c2ccc(F)cc2)c1C | · | · | 8.1 | · | · | ·
CC(C)(C)c1ccc(-c2nnc(-c3ccccc3NC(=O)c3ccc(F)cc3F)o2)cc1 | · | · | -4.8 | · | · | ·
C[C@H]1CN([C@@H](C)CO)C(=O)c2c(c3ccccc3n2C)-c2ccccc2CO[C@H]1CN(C)C(=O)Nc1cccc(F)c1 | · | · | -28.6 | · | · | ·
CCCCCCCc1nc2c(=O)n(C)c3ccccc3c2o1 | · | 16.1% | -28.9 | 1.0% | -4.5 | -8.2
COc1ccc(N/N=C(\C#N)C(N)=O)cc1 | 19.7% | 47.0% | 36.1 | 4.8% | 12.7* | 43.1
CC1(C)N=C(N)N=C(N)N1c1ccc(CCCCc2ccccc2)cc1 | · | · | -100.6* | · | · | ·
CC1(C)Cc2ccccc2-c2nnc(SCc3ccccc3)n21 | ? | i | -12.2 | -13.4% | 11.0* | 17.8
Cc1nn(Cc2ccc(Cl)cc2)c(C)c1NC(=O)C(c1ccccc1)c1ccccc1 | ? | -28.8% | -64.0* | ? | 0.8 | -7.3
CCN(CC(=O)Nc1ccccc1C(F)(F)F)C(=O)c1ccc(N2CCCC2=O)cc1 | -24.2% | ? | -28.3 | 11.7% | · | ·
O=C(NCc1cccs1)c1ccc2c(c1)N(Cc1cccc(F)c1)C(=O)c1ccccc1S2 | · | · | 18.4 | · | · | ·

Bioassay records deposited in PubChem by National Center for Advancing Translational Sciences (NCATS).
